Source: PubChem BioAssay (The Scripps Research Institute Molecular Screening Center)
TEAD-YAP inh: TEAD-YAP interaction inhibition; inhibition, % at 9.12 µM; AID 1259422; HEK-TIYL cells, TEAD-Gal4/YAP UAS-luciferase luminescence; hit rate 1.4% among 640,000; in the data active = inhibition above about 32%;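 note: 0% = median of test compound wells and 100% = reference inhibitor wells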
MITF primary: blocks human microphthalmia-associated transcription factor. AID 1259374. inhibition, % at 2.6 µM. O75030. AlphaScreen MITF homodimerization, bead proximity signal. hit rate 0.91% among 650,000; in the data active = inhibition above about 50%;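 note: 0% = vehicle wells with protein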
FBW7 activator: human FBW7 E3 ligase activation, primary screen; AlphaScreen FBW7–phospho-cyclin E peptide binding, activator screen; normalized activity (activation), % at 26.1 µM; Q969H0; hit rate 0.13% among 650,000; in the data active = normalized activity above about 1.9%;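 note: purified mutant Fbw7 with reduced substrate affinity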
Target sequence (Q969H0 whole entry, looked up): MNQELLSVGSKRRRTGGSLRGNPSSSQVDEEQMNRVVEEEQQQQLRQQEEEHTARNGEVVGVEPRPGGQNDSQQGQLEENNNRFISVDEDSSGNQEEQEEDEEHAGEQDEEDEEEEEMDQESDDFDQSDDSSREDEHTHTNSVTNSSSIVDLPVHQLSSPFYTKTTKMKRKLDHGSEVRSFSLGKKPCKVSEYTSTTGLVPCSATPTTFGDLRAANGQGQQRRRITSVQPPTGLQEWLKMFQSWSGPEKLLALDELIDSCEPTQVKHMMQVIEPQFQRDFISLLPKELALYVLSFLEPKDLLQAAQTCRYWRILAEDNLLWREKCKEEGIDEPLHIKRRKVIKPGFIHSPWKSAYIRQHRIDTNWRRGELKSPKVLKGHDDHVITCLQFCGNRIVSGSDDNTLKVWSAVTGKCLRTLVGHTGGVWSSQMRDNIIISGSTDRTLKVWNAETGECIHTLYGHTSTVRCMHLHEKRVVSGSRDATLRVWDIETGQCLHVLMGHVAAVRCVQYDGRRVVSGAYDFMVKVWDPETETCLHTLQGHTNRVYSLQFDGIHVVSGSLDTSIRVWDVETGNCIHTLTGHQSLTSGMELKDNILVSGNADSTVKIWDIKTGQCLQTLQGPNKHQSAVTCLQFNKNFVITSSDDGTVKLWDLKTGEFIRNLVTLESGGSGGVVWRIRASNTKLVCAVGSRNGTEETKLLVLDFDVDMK
GPR151 ag: activates the human receptor GPR151. Q8TDV0. activation, % at 11.2 µM. hit rate 1% among 650,000. PathHunter beta-arrestin GPR151 cells, luminescence; in the data active = activation above about 4.9%;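 note: 0% = median of compound wells and 100% = cells with positive control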
* marks the source's active call; other numbers are inactive results; nt = no result shown. In the library only some 3.5% were active in any assay of this set; here they are far more common.

SMILES	TEAD-YAP inh	MITF primary	FBW7 activator	GPR151 ag
Nc1c(C(=O)N2CCCCC2)sc2nc(-c3cccs3)cc(C(F)(F)F)c12	1	-5	4.1*	0
O=CC12c3ccccc3C(c3ccccc31)C1C(=O)N(c3ccccc3)C(=O)C12 (stereo not given)	19	6	0	-1
O=C(Nc1cccc(O)c1)c1cc(-c2ccc(Cl)cc2)on1	81*	-9	0	-3
Cc1cnc(-c2ccc(C(=O)N3CCN(C)CC3)cc2)nc1NCCCN1CCCC1=O	5	-4	0	-1
CC(C)NC(=O)C(=O)c1c[nH]c2ccccc12	-4	1	0	2
NC(=O)c1c(NC(=O)c2cc3ccccc3o2)sc2c1CCCCC2	42*	-4	0	0
CC1=C(C(=O)Nc2ccccc2F)C(c2ccsc2)C2=C(CC(C)(C)CC2=O)N1 (stereo not given)	55*	-3	0	0
Cc1onc(-c2ccccc2Cl)c1C(=O)Nc1ccccc1C(=O)Nc1ccccc1	33*	-13	0	2
COc1cc(NC(=O)c2ccc3nc(-c4ccc(C(N)=O)cc4)sc3c2)cc(OC)c1OC	46*	-3	0	-1
NC(=O)c1ccc(-c2ccc(N3CCOCC3)nc2)s1	50*	18	0	-12
Cc1ccc(-c2noc(CCCCCN)n2)cc1	72*	1	0	1
CCOC(=O)c1[nH]c(C)c(C(=O)Nc2cc(C)ccc2OC)c1C	57*	2	0	2
Cc1ccc(C(=O)Nc2cc(C)nn2-c2ncnc3c2cnn3-c2cccc(C)c2C)cc1	8	6	0	2
CC(C)Oc1ccc(C(=O)NCCCCCC(=O)O)cc1	39*	5	1	0
N#CC1=C(N)OC(c2ccccc2)=C(n2cnc([N+](=O)[O-])n2)C1c1ccccc1 (stereo not given)	3	-7	0	2
N/C(=N\N=C\c1ccc(O)c(O)c1)SC1CC(=O)N(c2ccc(C(=O)O)cc2)C1=O (stereo not given)	-6	82*	0	0
Oc1ccc(CCNc2cc(Nc3cnccn3)ncn2)cc1	46*	-11	0	3
O=C(/C=C/c1ccccc1Cl)NCc1ccco1	-27	11	0	0
CCOc1ccc(NC(=O)CN(c2ccccc2OC)S(C)(=O)=O)cc1	-2	1	0	0
O=C(O)CCCC(=O)Nc1ccc(OC(F)(F)F)cc1	1	6	0	0
Cc1cccc(-c2noc(CCC(=O)N(C)C)n2)c1	-42	-7	0	-4
COCc1cc(C)nc2sc3c(=O)n(-c4ccc(C)cc4C)nnc3c12	5	16	0	1
CCOc1ccc(-c2nc(-c3ccccn3)no2)cc1	98*	6	0	-8
Cc1ccccc1C(=O)Nc1ccc(-c2ccccc2)cc1	-42	12	0	0
N=C1/C(=C/c2cn(Cc3ccc4c(c3)OCO4)c3ccccc23)C(=O)N=C2SC=CN12	12	7	0	2
SMILES	TEAD-YAP inh	MITF primary	FBW7 activator	GPR151 ag
COc1ccc(N(/C=C2\Sc3ccccc3C2=O)C(=O)c2cccc(Cl)c2)cc1	51*	11	0	-9
COc1ccc(NS(=O)(=O)c2ccc(-n3cccn3)cc2)cc1OC	40*	6	0	-1
O=C(/C=C/Nc1ccc(I)cc1)c1ccco1	19	-8	0	-1
CC(=O)C1=C(O)C(=O)N(CCN(C)C)C1c1ccccc1[N+](=O)[O-] (stereo not given)	-14	0	0	0
Cc1cc(/C=C(\C#N)C(=O)OCC(=O)NCc2cccs2)c(C)n1CC(C)C	49*	9	0	-2
CCOC(=O)c1c(NC(=O)c2nc(S(C)(=O)=O)ncc2Cl)sc(C)c1C	8	-1	1	-3
Cc1nc2ccccn2c1-c1csc(Nc2ccc(O)cc2)n1	31	-1	0	2
CN(C)CCOCCOc1cccc(Oc2ccccc2)c1	-9	51	0	2
CC(=O)c1ccc(NC(=O)Nc2ccc(S(=O)(=O)N3CCCC3)cc2)cc1	17	9	0	-1
OC[C@@H]1CCCN1c1ccnc2c(-c3cccc(O)c3)cnn12	100*	-9	0	-1
COC(CNS(=O)(=O)c1ccc(Oc2ccc(S(=O)(=O)NCC(OC)OC)cc2)cc1)OC	49*	-9	0	2
O=C(COc1ccc(Cl)cc1Cl)Nc1ccc(O)cc1	32*	-3	0	1
O=C1CCCC2=C1C(c1cn[nH]c1-c1ccc(F)cc1)C1=C(CCCC1=O)O2	49*	-8	0	-1
Cc1cc(/C=C2\Sc3ccccc3N2C)cc(C)[n+]1N1CCN(C)CC1	73*	22	0	0
COc1cccc2c1OC(c1ccc(F)c(F)c1)N1N=C(c3ccc(C)o3)CC21 (stereo not given)	33*	11	0	0
COc1ccc(CCNc2nc(-c3ccc(OC)nc3)nc3c2ncn3-c2ccsc2)cc1	46*	-7	0	0
CCOc1cccc(CN2CCN(Cc3cccc(OC)c3)C(CCO)C2)c1O (stereo not given)	3	3	0	0
O=C1OC(c2ccccc2Br)=N/C1=C\c1ccc(Br)cc1	-4	3	0	0
COC(=O)c1ccccc1N(Cc1ccccc1)S(=O)(=O)c1ccc(OC)cc1	51*	-1	0	-1
C/C(=N\NC(=O)c1ccc(F)cc1F)c1c(C)nnn1-c1nonc1N	-11	0	0	0
CN(C)C1(CNCc2c(C(=O)N3CCOCC3)nc3ccccn23)CCCCC1	11	-6	0	0
COC(=O)Cn1c(SCc2cc(C)ccc2C)nc2ccsc2c1=O	63*	14	0	0
COc1ccccc1NC(=O)Cn1cnc2sc(C(=O)N3CCN(c4ccccc4OC)CC3)c(C)c2c1=O	10	14	2.1*	-1
COc1ccc(C(=O)Nc2ncc(Cc3cccc(Cl)c3)s2)cc1OC	53*	9	0	1
CN1C(=O)C(O)(NC(=O)c2ccccc2)c2ccccc21 (stereo not given)	24	17	1	-2
SMILES	TEAD-YAP inh	MITF primary	FBW7 activator	GPR151 ag
Cc1ccc(NC(=O)NC(=O)c2cccc(Cn3cc(C(F)(F)F)ccc3=O)c2)nc1	-13	6	0	4
CCC(C)(C)c1ccc(OCC(=O)Nc2cccc(C(=O)O)c2)cc1	38*	-35	0	-2
CC(=O)Oc1ccc2oc(=O)cc(C)c2c1	-7	16	0	-1
CCCCNS(=O)(=O)c1ccc2nc(SCC(C)=O)[nH]c2c1	34*	-12	0	5
N#CC1=C(N)Oc2c(sc3ccccc23)C1c1cccc([N+](=O)[O-])c1 (stereo not given)	53*	6	0	1
COc1ccc(C2C3=C(CC(C)(C)CC3=O)Nc3ncnn32)cc1 (stereo not given)	1	-13	0	0
O=C(c1cnccn1)N1CCC[C@@H](Cn2cc(C(=O)N3CCOCC3)nn2)C1	-11	-6	0	0
COc1ccc(Br)cc1/C=N/NC(=O)CSc1ncccn1	-2	19	0	-2
CCN(Cc1ccccc1)C(=O)c1sc2nc3n(c(=O)c2c1C)CCCC3	37*	10	1	1
O=C(COc1ccc(Br)cc1Cl)Nc1ccccc1	54*	14	0	-1
CC1=C(C(=O)OCc2ccc3c(c2)OCO3)C(c2ccc(Cl)cc2)NC(=O)N1 (stereo not given)	77*	11	0	0
CCCCNCCOc1ccc(CC)cc1	23	-10	0	-1
